High-throughput results from PubChem BioAssay.
A488 fluor = A488 region autofluorescence; compound autofluorescence, A488 spectral region, dye equivalency; Compound Type: qHTS ECL - MLSMR; max dye equivalency, M; 59,000 compounds, 0.1% hits; AID 591
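Readout is A488 dye-equivalent concentration, calibrated by a per-plate six-point Alexa 488 series. Compounds in 100 mM Tris buffer pH 8.0 were incubated 15 min at room temperature. Plates were imaged using 480 nm excitation/540 nm emission filters.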
Rhodamine fluor = rhodamine region autofluorescence; Rhodamine-region fluorescence, 547/598 nm, Tris buffer; hits give high values; max dye-equivalent concentration, M; 59,000 compounds, 0.05% hits; in the data active means max dye-equivalent concentration above about 11 nM; inconclusive means between about 1.1 nM and that limit
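Intensities are converted to rhodamine-equivalent concentration using a six-point rhodamine standard on each plate. Compounds sit 15 min at room temperature in 100 mM Tris buffer, pH 8.0; read uses the 547/598 nm excitation/emission pair.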
Fluorescein fluor = compound fluoresces in the fluorescein spectral region; Compound autofluorescence, 480/540 nm, fluorescein-equivalent; hits give high values; max fluorescein-equivalent concentration, M; 59,000 compounds, 0.91% hits; AID 593; in the data active means max fluorescein-equivalent concentration above about 10 nM; inconclusive means between about 1.1 nM and that limit
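First, buffer (100 mM Tris, pH 8.0) dispensed; second, compounds and fluorescein standards pinned in; third, 15 min room-temperature incubation; finally, imaging at ex 480 nm/em 540 nm. Fluorescence normalized against the six-point fluorescein curve.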
Resorufin fluor = compounds fluorescent in resorufin spectral region; max dye-equivalent concentration, M; Compound fluorescence, resorufin region 547/598 nm, buffer; hits give high values; 59,000 compounds, 0.04% hits
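Dye-equivalent concentration values derive from comparing each well's 547/598 nm fluorescence against resorufin standards included on every plate. Incubation was 15 min at room temperature in 100 mM Tris, pH 8.0.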
Texas Red fluor = Texas Red region autofluorescence; Compound fluorescence, Texas Red channel, 547/618 nm; hits give high values; max dye-equivalent concentration, M; 59,000 compounds, 0.06% hits; AID 587; in the data active means max dye-equivalent concentration above about 10 nM; inconclusive means between about 1.1 nM and that limit
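qHTS profiling of intrinsic compound fluorescence; 100 mM Tris pH 8.0; 15 min RT; ex 547 / em 618 nm; response expressed as Texas Red dye-equivalent concentration from six-point plate standard.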
A647 autofl = compound autofluorescence in A647 spectral region | max dye-equivalent concentration, M | Compound fluorescence, A647 channel (570/671 nm), Tris buffer | AID 592 | 59,000 tested, under 10 active;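 further: values scaled relative to a standard on each plate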
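Spectral profiling of library compounds in pH 8.0 Tris: 15 min room-temperature incubation, single ex/em pair (570/671 nm), response normalized to Alexa 647 equivalents.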
Starred values were filed as active, the others as inactive; i = inactive; ? = inconclusive. In the library only some 0.96% were active in any assay of this set; here they are far more common. Unless noted, how the calls were made is not given here.

SMILES	A488 fluor	Rhodamine fluor	Fluorescein fluor	Resorufin fluor	Texas Red fluor	A647 autofl
COc1ccccc1OC[C@H](O)CN1CCN(CC(=O)Nc2c(C)cccc2C)CC1	i	i	i	i	?	3.3e-09
C=Cc1c(C)c2cc3[nH]c(cc4nc(cc5nc(cc1[nH]2)C(C)=C5CCC(=O)O)C(CCC(=O)O)=C4C)c(C)c3C=C	i	i	?	i	1e-08M*	7.6e-08
COc1ncc2nc(-c3cn(C)c4ccccc34)c(=O)n(-c3ccccc3)c2n1	i	i	1.5e-08M*	i	i	6.3e-09
CCOC(=O)C1CCN(c2nc3ccccc3nc2C(C#N)C(=O)NCCc2ccccc2)CC1 (configuration not stated)	i	i	2.3e-08M*	i	i	1e-09
N[C@H](CCC(=O)NCS(=O)(=O)O)C(=O)O	i	i	i	i	i	1e-09
CN(C)S(=O)(=O)c1nc(Cl)c2[nH]cnc2n1	i	i	i	i	i	1.5e-08
Cc1ccc(C)c(S(=O)(=O)C(C#N)c2nc3ccccc3nc2N2CCCC2)c1 (configuration not stated)	i	i	1.1e-08M*	i	i	2.1e-08
COc1cc(/C=c2\s/c(=C(/C#N)C(=O)N3CCCC3)n(-c3ccccc3)c2=O)ccc1O	i	i	?	i	i	1e-09
NC(=S)NCCC[C@@H](N)C(=O)O	i	i	i	i	i	1.5e-09
CCCC(=O)Nc1ccc(NC(=O)c2ccccc2Cl)nc1	i	i	1.1e-08M*	i	i	1e-09
O=C1OC(=O)[C@@H]2[C@@H]1[C@@H]1CC[C@H]2O1	i	i	?	i	i	1e-09
COc1ccc(N(C)S(=O)(=O)c2ccc3c(c2)CCC(=O)N3)cc1	i	i	i	i	i	3.1e-09
CCNc1ncc2nc(-c3cccs3)c(=O)n(CCC#N)c2n1	i	i	1.4e-08M*	i	i	1e-09
CN(C)S(=O)(=O)c1ccc2c(c1)/C(=C/c1cc3c([nH]1)CCCC3)C(=O)N2	i	i	1.9e-08M*	i	i	2.6e-08
CN(C)c1ncc2nc(-c3cccs3)c(=O)n(CCc3ccccc3)c2n1	i	i	i	i	?	1.2e-08
C=CCn1c(=O)/c(=C/c2ccc(Cl)cc2)s/c1=C(/C#N)c1nnc2n1CCCCC2	i	i	i	i	i	2.3e-09
Oc1ccc2cccnc2c1	i	i	1.6e-08M*	i	i	4.2e-08
Cc1c(N=C2Nc3cccc4cccc2c34)c(=O)n(-c2ccccc2)n1C	?	i	1.5e-07M*	i	i	2.7e-09
O=C(CCN1C(=O)C2CC=C(Cl)CC2C1=O)N1CCCCC1 (configuration not stated)	?	i	2.9e-08M*	i	i	2.3e-08
COc1ccc(C(=O)Nc2nc(-c3cccs3)cs2)cc1	i	i	?	i	i	1.8e-08
Cc1cc(C)n(-c2nc3c(c(=O)[nH]c(=O)n3C)n2Cc2ccccc2)n1	i	i	?	i	i	1e-09
Cn1ncc(N=Cc2c(O)ccc3ccccc23)c1C(=O)N1CCOCC1	i	i	1.7e-08M*	i	i	1e-09
Fc1ccccc1N1CCN(c2nc3ccccc3n3nnnc23)CC1	i	i	1.6e-08M*	i	i	3.1e-08
Cn1c(=O)c(-c2cccs2)nc2cnc(OCc3ccccc3)nc21	i	i	i	i	i	1.9e-08
O=C(NC1CCCC1)c1cnn2c(C(F)(F)F)cc(-c3ccc4c(c3)OCO4)nc12	?	i	4.6e-08M*	i	i	1e-09
SMILES	A488 fluor	Rhodamine fluor	Fluorescein fluor	Resorufin fluor	Texas Red fluor	A647 autofl
CC1(C)CC(=O)C2=C(C1)N1CCCCC1CC2=O (configuration not stated)	i	i	1.5e-08M*	i	i	3.2e-08
C[C@H](O)C(=O)C1=Nc2c(nc(N)[nH]c2=O)NC1	?	i	4e-08M*	i	?	9.6e-09
CN(C)Cc1ccccc1-c1nccc(NCc2cccs2)n1	i	i	1.1e-08M*	i	i	1.5e-09
C=C[C@@]1(C)C=C2CC[C@@H]3[C@](C)(CCC[C@@]3(C)C(=O)O)[C@H]2CC1	i	i	i	i	i	2.4e-09
CN(C)CCCOc1nn(Cc2ccccc2)c2ccccc12	i	i	1.9e-08M*	i	i	2.3e-08
C=CCn1c(=O)/c(=C/c2cc(OC)c(OC)c(OC)c2)s/c1=C(/C#N)c1nc2ccccc2n1C	1.5e-08M*	i	2.8e-07M*	i	i	6.5e-08
N[C@H](Cc1ccc(O)c(I)c1)C(=O)O	i	i	i	i	?	1e-09
CCCCC[C@H](O)c1cccc(OCc2ccc3ccccc3n2)c1	i	i	i	i	i	1e-09
c1cnc(N2CCN(c3nc4ccccc4n4cnnc34)CC2)nc1	i	i	i	i	i	6.2e-09
Oc1ccc([C@@H]2CNCc3sccc32)cc1O	i	i	?	i	i	3.7e-08
CN(C)S(=O)(=O)N1CCc2ccccc21	i	i	i	i	i	4.1e-09
O[C@@H](c1cc(-c2ccccc2)nc2c1ccc1ccccc12)[C@@H]1CCCCN1	i	i	?	i	i	4.5e-08
CCCCOc1ccc(C2C3CN(C(=O)OCC)CC=C3C(C#N)=C(N)C2(C#N)C#N)cc1OC (configuration not stated)	i	i	?	i	i	1.2e-09
CCC1C2CN(C(C)=O)CC=C2C(C#N)=C(N)C1(C#N)C#N (configuration not stated)	i	i	?	i	i	1.2e-08
CN(C)c1ccc(N/C=C/C(=O)c2ccc(F)cc2)cc1	i	i	2.4e-08M*	i	i	1e-09
C=CCOc1cccc(C2C(C(=O)c3ccc(C)o3)=C(O)C(=O)N2c2nccs2)c1 (configuration not stated)	?	i	3.6e-08M*	i	i	1.9e-08
CCOC(=O)N1CCN(c2ccc(Cl)c(Cl)c2)CC1	i	i	i	i	i	2.4e-09
COc1ccc(O)c(C(=O)c2cc(C#N)c(=O)n(-c3c(C)n(C)n(-c4ccccc4)c3=O)c2)c1	?	i	1.2e-07M*	i	i	1e-09
CCOc1ccc(C2C=C(c3ccccc3)Nc3ncnn32)cc1 (configuration not stated)	i	i	1.3e-08M*	i	i	1.1e-09
